Test [1] in a line: NCI Yeast Anticancer Drug Screen. Data for the rad50 strain (AID 155).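 Note: 0% = growth of vehicle-only cultures of the same strain.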 The settings on record: S. cerevisiae rad50 strain growth inhibition; at 50.0 µM; stronger effect = higher value. The method in brief: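 Relative growth inhibition (compound vs vehicle) was measured in yeast with a defined repair-gene alteration.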
Test [2] can be described thus: NCI Yeast Anticancer Drug Screen. Data for the mec2-1 strain (AID 157). The settings on record: S. cerevisiae mec2-1 strain, at 50.0 µM, stronger effect = higher value. The method in brief: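 Readout is yeast growth inhibition, normalised to vehicle-treated controls, in the mec2-1 strain exposed to compound.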
A short description of test [3]: NCI Yeast Anticancer Drug Screen. Data for the sgs1 mgt1 strain (AID 161).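 Note: 0% = growth of cultures given vehicle only.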 The settings on record: S. cerevisiae sgs1 mgt1 strain, at 50.0 µM, stronger effect = higher value. The gist of the method:
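Yeast cells carrying a defined DNA-repair defect were exposed to test compounds. Growth inhibition was measured relative to vehicle-treated controls.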

The nature of test [4]: NCI Yeast Anticancer Drug Screen. Data for the cln2 rad14 strain (AID 165).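 Note: 0% = growth equal to vehicle treated cultures.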 The settings on record: S. cerevisiae cln2 rad14 strain, at 50.0 µM, stronger effect = higher value. The method in brief:
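Relative to vehicle controls, growth inhibition of compound-treated cln2 rad14 yeast was recorded.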

Test [5] in a line: NCI Yeast Anticancer Drug Screen. Data for the bub3 strain (AID 167). The note with it: S. cerevisiae bub3 mutant strain, at 50.0 µM, stronger effect = higher value. The gist of the method: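 Screening used yeast with an engineered genetic alteration affecting cell cycle control. Compound-exposed cultures were compared with vehicle cultures, and reduced growth was taken as inhibition.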

Test [6] is described as follows: NCI Yeast Anticancer Drug Screen. Data for the mlh1 rad18 strain (AID 175). The settings on record: S. cerevisiae mlh1 rad18 strain growth inhibition; at 50.0 µM; stronger effect = higher value. The method in brief:
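Test agents were incubated with a yeast strain of defined genotype (DNA damage repair defect). Inhibition of growth was derived by comparison with vehicle-exposed cultures.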

Compounds without any hit were thinned out: in the full panel of roughly 79,000, 15% have a hit. Unmarked numbers belong to inactive results. Active and inactive are the calls of the source. Cut-off read from the data, not from the text of the source: active = growth inhibition above about 70%; inactive = the rest.

As to `Cc1ccc2c(c1)C(=O)c1ccccc1C2=O`, the growth inhibition is 7.8% in test [1]; 1.05% in test [2]; 1.9% in test [3]; 11.9% in test [4]; 52% in test [5]; 6% in test [6].

Turning to `COc1ccc(C(c2ccccc2)c2ccc(OC)cc2)cc1`, the growth inhibition is -7.95% in test [1]; -13% in test [2]; -12.9% in test [3]; -124% in test [4]; 37.7% in test [5]; 4.45% in test [6].

Turning to `COSCCCC(C)=O`, the growth inhibition was 25.5% in test [1]; 4% in test [2]; -5.15% in test [3]; 13.8% in test [4]; 6.55% in test [5]; 13.8% in test [6].

For `Cc1cc(C)nc(C)c1.[Cl-].[Cl-].[Cl-].[Cl-].[Pt+2]`, the growth inhibition in test [1] is 8.9%; in test [2] it was 9.25%; in test [3], -7.5%; in test [4], 7.4%; in test [5], 2.6%; in test [6], 7.1%.

On to `Cc1c(C(=O)CC(=O)C(=O)Nc2c(C(C)C)cccc2C(C)C)[n+](=O)c2ccccc2n1[O-]`, for which the growth inhibition in test [1] is 35.6%; in test [2], 39.5%; in test [3] it was 22.2%; in test [4], 40.5%; in test [5] it was 29.8%; in test [6], 36%.

On to `O=C1C(Cl)N(c2ccc([N+](=O)[O-])cc2)C1c1c[nH]c2ccccc12` (stereo not drawn), for which the growth inhibition was -4.2% in test [1]; -38.6% in test [2]; -0.3% in test [3]; 8.75% in test [4]; 19.2% in test [5]; -31.4% in test [6].

For `CCOC(=O)N1CCN(Cc2cc(=O)n3ccc(C)cc3n2)CC1`, the growth inhibition was 21.8% in test [1]; 2.8% in test [2]; 3.7% in test [3]; 12.5% in test [4]; 17.4% in test [5]; 22.1% in test [6].

With `Cc1ccc(NC(=O)CCCC(=O)C(C#N)c2ccccc2Cl)cc1C` (stereo not drawn), the growth inhibition is 0.15% in test [1]; -0.95% in test [2]; -5.75% in test [3]; -22.5% in test [4]; -10.1% in test [5]; -5.1% in test [6].

For `C1CCC2C(C1)CCCC2CC1CCCC2CCCCC21` (stereo not drawn), the growth inhibition was -11.2% in test [1]; 1.1% in test [2]; -10.3% in test [3]; -17.5% in test [4]; -9.05% in test [5]; -4.65% in test [6].

`Cn1c(=O)c2cc(O)cnc2n(C)c1=O`: the growth inhibition is 4.8% in test [1]; -5.8% in test [2]; 0.3% in test [3]; -14.7% in test [4]; -7.35% in test [5]; -3% in test [6].

As for `CCCCCCCC1CC(OCC)OC(CCCCCCC)O1` (stereo not drawn), the growth inhibition was -1.8% in test [1]; -15.1% in test [2]; -6.95% in test [3]; -8.2% in test [4]; -2.25% in test [5]; -18.4% in test [6].

In the case of `C=Cc1ccccc1N=NC(C(=O)OC)=P(c1ccccc1)(c1ccccc1)c1ccccc1`, the growth inhibition in test [1] was -24.2%; in test [2] it was 20.9%; in test [3] it was -1.2%; in test [4] it was -6.75%; in test [5] it was -4.05%; in test [6] it was -10.9%.

With `N#C/C(=C1\OC(N)=C(c2ccc(Cl)cc2)C1=O)c1ccc(Cl)cc1`, the growth inhibition in test [1] was 2.9%; in test [2], -8.45%; in test [3] it was 6.8%; in test [4], 18.4%; in test [5], 2.15%; in test [6] it was 9.2%.

On to `NNC(=O)C(=O)O`, for which the growth inhibition in test [1] was 14.4%; in test [2] it was -2.95%; in test [3] it was 20.2%; in test [4], -15%; in test [5], 15.3%; in test [6] it was 14.8%.

For the compound `OCCCOCc1ccccc1`, the growth inhibition is 39.8% in test [1]; 27.4% in test [2]; 30.9% in test [3]; 30.3% in test [4]; 17.5% in test [5]; 12.2% in test [6].

In the case of `CC1(CBr)COC(c2ccccc2)(c2ccccc2)OC1`, the growth inhibition in test [1] was 18.1%; in test [2], -2.4%; in test [3] it was 20.6%; in test [4], -31.4%; in test [5], -22.2%; in test [6] it was 28.5%.

As for `COc1ccc(Cc2cc(N=O)c(OC)cc2O)cc1`, the growth inhibition in test [1] is -12.4%; in test [2], -7.3%; in test [3], 1.15%; in test [4], -21.5%; in test [5], -3.6%; in test [6], -10.7%.

As to `FC(F)(Br)C(F)(Cl)Br` (stereo not drawn), the growth inhibition in test [1] was 18.6%; in test [2] it was 18.8%; in test [3], 17.6%; in test [4], 17.4%; in test [5], 1.5%; in test [6] it was 24.7%.

With `CN=C(NN(C)C)c1ccc(NC(=O)c2ccc(C(=O)Nc3ccc(C(=NC)NN(C)C)cc3)cc2)cc1`, the growth inhibition in test [1] is 8.4%; in test [2], 7.65%; in test [3], 10.8%; in test [4], 10.1%; in test [5] it was -13.8%; in test [6] it was 13.9%.

`Cc1ccc(-c2c(C#N)c(S)n(NS(=O)(=O)c3ccc(C)cc3)c(=O)c2C#N)cc1`: the growth inhibition was 46.1% in test [1]; 57.3% in test [2]; 59.9% in test [3]; 28.6% in test [4]; 39.6% in test [5]; 59.9% in test [6].

Consider `CC1N(/N=C/c2ccccc2)C(c2ccccc2)C(c2ccccc2)N1/N=C/c1ccccc1` (stereo not drawn), for which the growth inhibition in test [1] was 11.4%; in test [2] it was 15%; in test [3], 17.2%; in test [4], 5.3%; in test [5] it was 1.75%; in test [6] it was 6.25%.

With `COC(=O)C1=C(C(=O)OC)C2C=CC1C1C(Cl)=C(Cl)C21` (stereo not drawn), the growth inhibition in test [1] is -12%; in test [2], -0.95%; in test [3], -10.7%; in test [4], 21.2%; in test [5], 33.6%; in test [6] it was -34%.

On to `NCCN1C(=O)c2ccccc2C1(O)c1ccc(Cl)cc1` (stereo not drawn), for which the growth inhibition is -6.25% in test [1]; -35.4% in test [2]; -7% in test [3]; -4.6% in test [4]; -14.9% in test [5]; -0.65% in test [6].

Take `COC(=O)C1C2OC(C(Br)C2Br)C1C(=O)O` (stereo not drawn): the growth inhibition in test [1] is -6.2%; in test [2] it was 2.2%; in test [3], 7.1%; in test [4], 2.2%; in test [5], 9.95%; in test [6], 3.8%.

Turning to `CS(=O)(=O)CC(=O)c1ccc(O)cc1O`, the growth inhibition in test [1] is 4.55%; in test [2] it was 3.55%; in test [3], -0.6%; in test [4], -43.2%; in test [5] it was -13.1%; in test [6] it was -7%.

Consider `CCCCNC[C@@H](O)[C@H](O)COS(C)(=O)=O`, for which the growth inhibition in test [1] is 0.4%; in test [2], -11.7%; in test [3], -8.65%; in test [4] it was -24.1%; in test [5], -13.7%; in test [6] it was -7.05%.

For `CC1=CC(=O)N2CCN=C2S1`, the growth inhibition in test [1] was -7.05%; in test [2], -14.9%; in test [3], 1.65%; in test [4] it was -20.6%; in test [5] it was -3%; in test [6], -5.75%.

As for `CN=C(C#N)c1ccccc1`, the growth inhibition is -10.6% in test [1]; -17.1% in test [2]; -2.6% in test [3]; -28.9% in test [4]; 8.7% in test [5]; -15.8% in test [6].

On to `COc1ccc(/C=C/C(=O)C(C)(C)C)cc1OC`, for which the growth inhibition in test [1] is 25.4%; in test [2] it was 3.9%; in test [3] it was 3.6%; in test [4], 31.5%; in test [5], 27.9%; in test [6] it was 23.2%.

Turning to `COC1=C(OC)C(=O)C2=C(OCO2)C1=O`, the growth inhibition in test [1] is -1.05%; in test [2], 16.2%; in test [3], 4.2%; in test [4], -1.35%; in test [5], 16.5%; in test [6] it was -1.1%.

Take `O=[N+]([O-])c1ccc2nc(NCCCO)c3ccccc3c2c1`: the growth inhibition in test [1] was 8.2%; in test [2] it was 11.3%; in test [3] it was 3.85%; in test [4] it was -0.9%; in test [5] it was 12.1%; in test [6], 12.1%.

Take `CC(=O)Nc1ccc(S(=O)(=O)/C(=C\c2ccc(Cl)o2)c2ccc([N+](=O)[O-])o2)cc1`: the growth inhibition in test [1] is 90.1% (active); in test [2], 56.8%; in test [3] it was 92.9% (active); in test [4], 57.5%; in test [5] it was 61.4%; in test [6], 92.7% (active).

On to `CC(=O)OC(C(=O)N1CC1)C(OC(C)=O)C(OC(C)=O)C(OC(C)=O)C(=O)N1CC1` (stereo not drawn), for which the growth inhibition in test [1] is 24.1%; in test [2], 20.9%; in test [3], 25.4%; in test [4] it was 10.1%; in test [5], 28.6%; in test [6], 29.3%.

Take `O=C1c2ccccc2C(=O)N1NC1=NCCN1`: the growth inhibition in test [1] is -12.6%; in test [2], -13.3%; in test [3] it was -13.1%; in test [4] it was 11.8%; in test [5], 5.5%; in test [6] it was -1.8%.

As for `O=Cc1ccc(OC(=O)c2ccccc2)cc1`, the growth inhibition in test [1] was -6.35%; in test [2], -25.6%; in test [3], 13.3%; in test [4] it was -13.3%; in test [5], -1.25%; in test [6], 3.95%.

As to `CCOC(=O)Oc1ccc(C(=O)Oc2ccccc2)cc1OC`, the growth inhibition in test [1] was 18.1%; in test [2] it was 4.1%; in test [3], 12.9%; in test [4], -48.8%; in test [5], 42.1%; in test [6], 10%.

Regarding `CC(CN(C)C)C(=O)c1ccccc1C(=O)O` (stereo not drawn), the growth inhibition is -44.9% in test [1]; -24.9% in test [2]; -36% in test [3]; -35.2% in test [4]; -2.05% in test [5]; -16.7% in test [6].

Turning to `COC(=O)C(=NNc1ccccc1[N+](=O)[O-])C(=O)OC`, the growth inhibition is 15.9% in test [1]; 5% in test [2]; 23.1% in test [3]; 33.8% in test [4]; 19.8% in test [5]; -2.6% in test [6].

For the origin of these results see PubChem BioAssay (NCI).
